Assay results: PubChem BioAssay (NCATS)
Results filed as inconclusive are left out. Unmarked numbers belong to inactive results. Calls of active or inactive are those of the source. Calls come from the whole dose curve; as a rule, active = well fitted cell-killing curve with a large enough effect; inconclusive = small, poorly fitted or top-dose-only effect, or effect the other way; inactive = no such curve, though single readings can be large or run the other way.

Assay: Cell Viability - LYMP2-005 (AID 967);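 note: cells exposed to compound for 24 h at 37 °C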
Conditions: LYMP2-005 lymphoblastoid cell viability; series mostly up to 92.2 µM; activity change, negative = viability loss: at the top concentration
Text: NIH Chemical Genomics Center [NCGC]
NIH Molecular Libraries Screening Centers Network [MLSCN]
National Institutes of Environmental Health Sciences [NIEHS]
National Toxicology Program [NTP]
We have developed a 1536-well cell-based assay for quantitative high throughput screening (qHTS) against a number of cell lines to determine in vitro cytotoxicity of small molecules. This particular assay uses a human lymphoblastoid cell line (LYMP2-005) purchased from Coriell Institute for Medical Research.
NCGC Assay Protocol Summary:
The CellTiter-Glo luminescent cell viability assay (Promega) is a homogeneous method to measure the number of viable cells in culture. The end point readout of this assay is based on quantitation of intracellular ATP, an indicator of metabolic activity, using the luciferase reaction. Luciferase catalyzes the oxidation of beetle Luciferin to oxyluciferin and light in the presence of ATP. The luminescent signal is proportional to amount of ATP present.
Using the CellTiter-Glo luminescent cell viability assay, the amount of cellular ATP was measured in the lymphoblastoid cell line with complete culture medium following compound treatment for 24 hours. The assay was performed in opaque white Kalypsys 1536-well plates. In the screen, tetraoctylammonium bromide was used as positive control. Library compounds were measured for their ability to cause acute toxicity in the cell line, as reflected by a decrease in intracellular ATP levels, in a concentration-dependent manner. […] AC50 values were determined from concentration-response data modeled with the standard Hill equation.
qHTS protocol for CellTiter Glo lymphoblastoid cellular assay
[Step] [Parameter] [Value] [Description]
1. Reagent; 5 uL; 2500 lymphoblastoid cells/well
2. Time; 5 hr; 37 C incubation
4. Controls; 23 nL; Tetraoctylammonium bromide 6.4pM to 92 uM
5. Time; 24 hr; 37 C incubation
6. Reagent; 5 uL; CellTiter Glo reagent
7. Time; 30 min; Room Temperature
8. Detection; Luminescence; Viewlux plate reader
Keywords: cell viability, cytotoxicity, lymphoblastoid cell line, luminescence, NTPHTS, NTPHTS_NCGC, NIEHS, DSSTox, MLSMR, MLSCN, NIH Roadmap, qHTS, NCGC
Potency is the fitted concentration of half-maximal effect.

Going from CCC/C=N/O to CCC[N+](=O)[O-], the “activity change, negative = viability loss” value falls from 8.22% to 1.22%.

First: CCCN(CCC)c1c([N+](=O)[O-])cc(C(F)(F)F)cc1[N+](=O)[O-]
Second: CN(C)C(=O)Nc1cccc(C(F)(F)F)c1
The “activity change, negative = viability loss” value of the first is higher: 11.9% for the first, 1.49% for the second.

First: CCNCC
Second: CCBr
The “activity change, negative = viability loss” value of the first is higher: -0.38% for the first, -19.8% for the second.

Going from CC(C)(OOC(C)(C)c1ccccc1)c1ccccc1 to O=C(Cc1ccccc1)OCc1ccccc1, the “activity change, negative = viability loss” value rises from -16.5% to 13.4%.

Compared with Cc1ccc([N+](=O)[O-])cc1, Cc1ccc2c(C)cccc2c1 is higher in “activity change, negative = viability loss” value: 10.1% for the first, 19.8% for the second.

Compared with C1CC2OC2CC1C1CO1 (stereo not given), BrCC(Br)C1CCC(Br)C(Br)C1 (stereo not given) is lower in “activity change, negative = viability loss” value: 14.5% for the first, 6.78% for the second.

Going from CCCCCOC(=O)c1ccccc1C(=O)OCCCCC to COP(=S)(OC)SCn1nnc2ccccc2c1=O, the “activity change, negative = viability loss” value rises from -7.54% to 2.79%.

Compared with Cc1cccc(N)c1C, Nc1cc(Cl)ccc1O is lower in “activity change, negative = viability loss” value: 3.32% for the first, -17.2% for the second.

Going from Cc1coc2c1CCC(C)C2 (stereo not given) to CC1CC(=O)O1 (stereo not given), the “activity change, negative = viability loss” value rises from -3.93% to 3.41%.

Compared with O=[N+]([O-])c1cc(Cl)c(Cl)c(Cl)c1, Clc1cc(Cl)c(Cl)c(Cl)c1 is higher in “activity change, negative = viability loss” value: 5.41% for the first, 16.8% for the second.

First: ClCc1ccccc1
Second: ClCc1ccccn1
The “activity change, negative = viability loss” value of the first is higher: 16.1% for the first, 8.45% for the second.

First: C/C=C/CC#N
Second: CC(C)CON=O
The “activity change, negative = viability loss” value of the first is lower: 0.748% for the first, 3.56% for the second.

Compared with Clc1ccc(C(c2ccccc2Cl)C(Cl)(Cl)Cl)cc1 (stereo not given), Clc1ccc(Cl)c(Cl)c1 is higher in “activity change, negative = viability loss” value: -1.38% for the first, 3.1% for the second.

Going from ClCCOCOCCCl to OCCOCCO, the “activity change, negative = viability loss” value rises from 5.16% to 8.4%.

First: O=C(O)C(Cl)(Cl)Br
Second: CC(Cl)(Cl)Cl
The “activity change, negative = viability loss” value of the first is lower: 19.3% for the first, 27.3% for the second.

First: ClCC(Br)CBr (stereo not given)
Second: ClCCBr
The “activity change, negative = viability loss” value of the first is lower: 8.71% for the first, 24.3% for the second.

First: Nc1ccc(Cc2ccc(N)cc2)cc1
Second: Nc1ccc(Oc2ccc(N)cc2)cc1
The “activity change, negative = viability loss” value of the first is lower: -23.9% for the first, -18.6% for the second.

Compared with Oc1cc(Cl)cc(Cl)c1, S=c1[nH]c2ccccc2[nH]1 is lower in “activity change, negative = viability loss” value: 4.76% for the first, -13.2% for the second.

Going from O=[N+]([O-])c1ccccc1-c1ccccc1 to NNC(N)=S, the “activity change, negative = viability loss” value rises from 1.18% to 7.36%.

With CCOP(=S)(OCC)SCCSCC the “activity change, negative = viability loss” value was 15.4%.

With [N-]=[N+]=[N-] the Potency was 2510 nM (active).
